{"source": "PubChem BioAssay (EPA / NIEHS)", "note": "Results filed as inconclusive are left out. Activity calls are given as the source filed them. Rule for the calls: active = hit-call score of the fitted dose curve at least 0.9, where 1 is the maximum; inconclusive = response in the unintended direction; inactive = score below 0.9."}
{"test": "ACEA_ER_80hr: ACEA Biosciences xCELLigence Real-Time Cell Analysis on Estrogen Receptor Agonism for Proliferation (AID 2282667)", "details": "T47D proliferation, impedance (xCELLigence), 80 h", "description": "ACEA_ER is a cell-based, single-readout assay that uses T47D, a human breast cell line, with measurements taken at 80 hours after chemical dosing in a 96-well plate, although TO2 (mc0.srcf) used a 384-well plate. Differences in plate size can be ignored given data normalization.ACEA_ER_80hr is one of two assay component(s) measured or calculated from the ACEA_ER assay. It is designed to make measurements of real-time cell-growth kinetics, a form of growth reporter, as detected with electrical impedance signals by Real-Time Cell Electrode Sensor (RT-CES) technology.Data from the assay component ACEA_ER_80hr was analyzed into 1 assay endpoint. This assay endpoint, ACEA_ER_80hr_Positive, was analyzed in the positive analysis fitting direction relative to DMSO as the negative control and baseline of activity. Using a type of growth reporter, measures of the cells for gain-of-signal activity can be used to understand the signaling at the pathway-level as they relate to the gene ESR1. Furthermore, this assay endpoint can be referred to as a primary readout, because this assay has produced multiple assay endpoints where this one serves a signaling function. To generalize the intended target to other relatable targets, this assay endpoint is annotated to the nuclear receptor intended target family, where the subfamily is steroidal.\nThe xCELLigence system Multi-E-Plate stations were used to measure the time-dependent response to chemicals. Each compound was tested in an eight-point, 1:4 serial dilution series starting at a maximum final concentration of 100 uM. A maximum starting concentration of 0.5% DMSO was present in the 100 uM chemical samples and was diluted along with the test article dilution series. The screen was performed in biological duplicate using two separate, 96-well, E-Plates 96 for each dilution series (n = 2). Positive controls (MG132 and E2) and a negative control (assay media) were tested in quadruplicate on each testing plate. […] Reference compounds were tested with 8 concentrations with 1:5 serial dilutions. All screening was carried out by ACEA Biosciences, Inc. (San Diego, CA). T-47D cells purchased from ATCC were maintained in RPMI1640 media supplemented with 10% characterized fetal bovine serum (FBS). […] Cells were then detached and seeded in E-Plates 96 in assay medium. After overnight monitoring of growth once every hour, compounds were added to […] cells and remained in the medium until the end of the experiment. Cellular responses were then recorded once every 5 min for the first 5 h, and once every hour for an additional 100 h."}
{"compound": "O=S(=O)(c1ccc(O)cc1)c1ccc(O)cc1", "AC50": "2.18 µM (active)"}
{"compound": "Cc1cccc(N)c1", "outcome": "inactive"}
{"compound": "O=C(CBr)OCc1ccccc1", "outcome": "inactive"}
{"compound": "CC(C)(C)c1ccc(O)cc1", "AC50": "10.5 µM (active)"}
{"compound": "O=C(O)C(Cl)Cl", "outcome": "inactive"}
{"compound": "CC(O)C(F)(F)C(F)(F)F", "note": "(stereo not given)", "outcome": "inactive"}
{"compound": "COCCOCCO", "outcome": "inactive"}
{"compound": "OCC1CO1", "note": "(stereo not given)", "outcome": "inactive"}
{"compound": "Cc1cc(C)c(C(=O)P(=O)(c2ccccc2)c2ccccc2)c(C)c1", "outcome": "inactive"}
{"compound": "O=[N+]([O-])c1cc(Cl)ccc1Cl", "outcome": "inactive"}
{"compound": "Oc1ccccc1Br", "outcome": "inactive"}
{"compound": "CO/N=C(/C(=O)OC)c1ccccc1COc1ccccc1C", "outcome": "inactive"}
{"compound": "ClC(Cl)=C(c1ccc(Cl)cc1)c1ccccc1Cl", "outcome": "inactive"}
{"compound": "CC(C)CBr", "outcome": "inactive"}
{"compound": "C=C(C)C(=O)OCC1CO1", "note": "(stereo not given)", "outcome": "inactive"}
{"compound": "CC1=C(C(=O)Nc2ccccc2)S(=O)(=O)CCO1", "AC50": "0.267 µM (active)"}
{"compound": "N#Cc1ccc(O)cc1", "outcome": "inactive"}
{"compound": "CCNc1nc(Cl)nc(NC(C)(C)C)n1", "AC50": "28 µM (active)"}
{"compound": "Cc1c([N+](=O)[O-])cc2c(c1[N+](=O)[O-])C(C)(C)CC2(C)C", "outcome": "inactive"}
{"compound": "COC(=O)C(F)(F)C(F)(F)OC(F)(C(F)(F)F)C(F)(F)OC(F)=C(F)F", "note": "(stereo not given)", "outcome": "inactive"}
{"compound": "CCOS(=O)(=O)OCC", "outcome": "inactive"}
{"compound": "N#Cc1c(-c2ccc(Cl)cc2)[nH]c(C(F)(F)F)c1Br", "outcome": "inactive"}
{"compound": "NC(=O)C(F)(F)C(F)(F)F", "AC50": "20.5 µM (active)"}
{"compound": "ClC1=C(Cl)C2(Cl)C3C(Cl)C(Cl)CC3C1(Cl)C2(Cl)Cl", "note": "(stereo not given)", "outcome": "inactive"}
{"compound": "N#C/C=C/c1ccccc1", "outcome": "inactive"}
{"compound": "O=C(O)C1C(C(=O)O)C2(Cl)C(Cl)=C(Cl)C1(Cl)C2(Cl)Cl", "note": "(stereo not given)", "outcome": "inactive"}
{"compound": "CCOP(=S)(OCC)SCSc1ccc(Cl)cc1", "outcome": "inactive"}
{"compound": "CCCCc1ccccc1", "outcome": "inactive"}
{"compound": "OCC(F)(F)OC(F)(F)C(F)(F)OC(F)(F)C(F)(F)OC(F)(F)F", "outcome": "inactive"}
{"compound": "O=P(Oc1ccccc1)(Oc1ccccc1)Oc1ccccc1", "outcome": "inactive"}
{"compound": "CCN(CC)C1CCCCC1", "outcome": "inactive"}
{"compound": "c1cc2c3c(cccc3c1)CC2", "outcome": "inactive"}
{"compound": "O=C(O)C=CC(F)(C(F)(F)F)C(F)(F)F", "outcome": "inactive"}
{"compound": "CCOP(=S)(NC(C)C)Oc1ccccc1C(=O)OC(C)C", "note": "(stereo not given)", "outcome": "inactive"}
{"compound": "CCCCN(CC)C(=O)SCCC", "outcome": "inactive"}
{"compound": "OCC(F)(F)OC(F)(F)C(F)(F)OC(F)(F)C(F)(F)OC(F)(F)CO", "AC50": "0.976 µM (active)"}
{"compound": "Clc1ccc(Oc2ccccc2)cc1", "outcome": "inactive"}
{"compound": "CCCCOCCOP(=O)(OCCOCCCC)OCCOCCCC", "AC50": "10.5 µM (active)"}
{"compound": "c1ccc(OP(Oc2ccccc2)Oc2ccccc2)cc1", "outcome": "inactive"}
{"compound": "C/C(=N\\NC(=O)Nc1cc(F)cc(F)c1)c1ncccc1C(=O)O", "AC50": "0.265 µM (active)"}
